About 2,100 (0.62%) of roughly 340,000 compounds were called active. The list is a sample of the results. Results with a measured potency or affinity are listed apart. Unmarked numbers belong to inactive results.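 Rule for the calls: active = first-screen hits whose inhibition reached a set limit at any dose in the follow-up dose series; inconclusive = inhibition above the set first-screen limit but never retested; inactive = the rest.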
target: Rac GTPase-activating protein 1 (Homo sapiens) (UniProt Q9H0H5); assay: MgcRacGAP GTPase-activating activity inhibitors, confirmation, biochemical, ADP Hunter fluorescence, primary and confirmatory (AID 624330); settings: MgcRacGAP-stimulated Rac1 GTP hydrolysis, at 30 µM, hits give high values, GST-tagged Rac1 F28L mutant substrate;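 note: fluorescence reports GDP produced by GAP-driven GTP hydrolysis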
Sequence (Q9H0H5 whole entry, looked up): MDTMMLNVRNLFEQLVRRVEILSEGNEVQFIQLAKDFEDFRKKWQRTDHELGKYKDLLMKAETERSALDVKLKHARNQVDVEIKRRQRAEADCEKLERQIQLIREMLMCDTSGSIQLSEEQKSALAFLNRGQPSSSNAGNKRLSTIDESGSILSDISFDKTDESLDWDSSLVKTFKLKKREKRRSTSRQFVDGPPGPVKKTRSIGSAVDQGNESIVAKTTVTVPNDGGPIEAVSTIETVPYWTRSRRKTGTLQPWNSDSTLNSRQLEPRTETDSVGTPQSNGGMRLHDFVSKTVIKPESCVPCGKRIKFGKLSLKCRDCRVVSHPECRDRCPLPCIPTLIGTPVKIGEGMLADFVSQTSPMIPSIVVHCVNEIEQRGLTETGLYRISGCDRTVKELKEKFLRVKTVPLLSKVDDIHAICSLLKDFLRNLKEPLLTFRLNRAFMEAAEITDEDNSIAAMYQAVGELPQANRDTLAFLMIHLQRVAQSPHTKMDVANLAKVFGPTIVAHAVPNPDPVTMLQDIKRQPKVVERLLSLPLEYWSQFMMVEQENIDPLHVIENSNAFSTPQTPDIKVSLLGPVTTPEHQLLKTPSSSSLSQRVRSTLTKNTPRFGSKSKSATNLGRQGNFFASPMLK

Compound | inhibition [%]
Cc1ccc(S(=O)(=O)N2CCN(C(=O)c3ccco3)CC2)c(C)c1 | 6.61
CC(=O)Nc1ccc(S(=O)(=O)N2CCCC3CCCCC32)cc1 (stereo unspecified) | 2.55
COCCCNC(=O)CC1C[C@H](C(=O)N2CCOCC2)[C@@]2(CCC3CCCC3)c3[nH]c4ccc(OC)cc4c3CCN2C1=O (stereo partly specified) | 3.79
O=C(NC1CCN(Cc2ccc(Cl)cc2Cl)CC1)c1ccccc1 | 5.03
Cn1c(C(=O)N2CCCC(Nc3ccc(F)cc3)C2)cc2ccccc21 (stereo unspecified) | -8.53
O=C(O)c1cccc(S(=O)(=O)Nc2ccccc2C(=O)NCCc2ccccc2)c1 | 4.14
COc1cc(C(=O)NCCc2ccc3c(c2)OCO3)cc(OC)c1OC | -4.93
COc1cc(CC(=O)NCc2ccc3c(c2)OCO3)cc(OC)c1OC | 4.17
Fc1cccc(CNCc2ccc3c(c2)OCO3)c1 | 3.78
COc1cccc(CNCc2ccc3c(c2)OCO3)c1 | 31.8
CC1(C)CC(=O)C=C(c2cccc(OC(=O)c3ccc(-c4ccccc4)cc3)c2)C1=O | 11.9
CCOc1ccc(NC(=O)CN2CCN(c3ccc(F)cc3)CC2)cc1S(=O)(=O)N1CCCC1 | 10.6
CN(CC(O)COc1ccc(S(=O)(=O)N2CCOCC2)cc1)C1CCCCC1 (stereo unspecified) | 10.6
O=C(CSc1nnnn1Cc1ccccc1)Nc1cccc(F)c1 | 8.78
Nc1ccc(C(=O)C(=O)c2ccc(N)cc2)cc1 | 6.66
N=C(N)c1ccc(N)cc1 | 10.7
CC(NC(=O)COc1cccc(Br)c1)C(=O)O (stereo unspecified) | 3.37
CCc1sc(C(=O)Nc2ccc(N3CCOCC3)cc2)cc1C | 9.93
CCOC(=O)/C(C#N)=C\C=C1C=CN(C)C=C1 | 10.4
CN1C(=S)SC(N(O)C=C2C=CC(=O)C=C2)C1(C)C (stereo unspecified) | 24.5
COc1ccc(C(CNC(=O)c2ccc(NS(=O)(=O)c3ccc4c(c3)OCCO4)cc2)N(C)C)cc1 (stereo unspecified) | -0.2

Compound | inhibition [%]
CCC(C)(c1ccc(C=O)s1)c1ccc(C=O)s1 | 6.23
Cc1ccc2c(CC(=O)NCc3cccs3)coc2c1 | 3.76
COc1ccc2c(CC(=O)NNC(=O)c3cccs3)coc2c1 | 5.91
Cc1ccc2c(CC(=O)NNC(=O)c3ccccc3)coc2c1 | 6.09
Cc1ccc2c(CC(=O)NNC(=O)c3ccccc3O)coc2c1 | -8.73
CN(C)CC1(c2ccccc2)CCCC1 | -6.5
CC1CCCCN1C(=S)Nc1ccc(OC(F)F)cc1 (stereo unspecified) | 2.05
O=c1[nH]c2ccccc2cc1CN(Cc1ccco1)S(=O)(=O)c1ccccc1 | 5.99
CC(C)(C)NC(=O)C(c1ccc(-c2ccccc2)cc1)N(C[C@H]1CC[C@@H]([C@@H]2CC[C@H](CO)O2)O1)C(=O)c1ccccc1F (stereo partly specified) | 3.69
O=C(O)Cn1nc(-c2ccccc2)ccc1=O | -3.67
CCN(CC)CCOC(=O)c1ccc(N/C=C(/C#N)c2nc(-c3ccc(OC)cc3)cs2)cc1 | 10.3
COc1ccc(-c2csc(/C(C#N)=C/Nc3ccc4c(c3)OCCO4)n2)cc1 | 2.83
Cc1ccc(-c2csc(/C(C#N)=C/Nc3ccc4c(c3)OCCO4)n2)cc1 | 16.1
CCN(CC)CCOC(=O)c1ccc(N/C=C(/C#N)c2nc(-c3cc4ccccc4oc3=O)cs2)cc1 | 26.6
c1ccc(-c2ncc(CSc3nncn3-c3ccccc3)s2)cc1 | 1.96
Cn1cc(SCC(=O)Nc2ccc3c(c2)OCO3)c2ccccc21 | 5.29
O=C(NCc1ccccc1Cl)c1ccccc1CCc1ccccc1 | 6.88
Cc1ccc(NC(=O)C2=CC=CN3CCS(=O)(=O)N=C23)cc1 | 2.18
CCc1ccc(NC(=O)C2=CC=CN3CCS(=O)(=O)N=C23)cc1 | 7.78
CN(C)C(=O)CCc1nc2sc3c(c2c(=O)[nH]1)CCCC3 | 18
NC(=O)Cn1cc(/C=N\NS(=O)(=O)c2ccc(Cl)cc2)c2ccccc21 | 20

Compound | inhibition [%]
COC(=O)c1ccc(NC(=S)N2CCN(Cc3ccc(Cl)cc3)CC2)cc1 | -0.55
O=C1NC(=S)S/C1=C\c1coc2ccc(O)cc2c1=O | 7.3
O=C1NN(c2ccccc2)C(=O)/C1=C\c1coc2ccc(O)cc2c1=O | 23.8
CSC1=NSC2=NC(=O)/C(=C/c3coc4ccc(O)cc4c3=O)C(=N)N12 | 14.1
CN1C(=O)/C(=C/c2coc3ccc(O)cc3c2=O)SC1=S | 11.2
COc1ccc(CCNC(=O)c2cccc(S(=O)(=O)N3CCCCC3)c2)cc1 | 8.12
C[C@H]1CN([C@@H](C)CO)C(=O)c2cccc(NC(=O)Nc3ccc(F)cc3)c2O[C@@H]1CN(C)Cc1ccc(C(=O)O)cc1 | 2.98
O=C(NCc1ccccn1)C1Nc2ccc(C(F)(F)F)cc2C2C=CCC12 (stereo unspecified) | 24.7
O=c1cc(CNc2cc(Cl)ccc2Cl)nc2sccn12 | 2.5
CCN(CC)C(=O)C(Sc1nnnn1-c1ccc(O)cc1)c1ccccc1 (stereo unspecified) | 3.92
Cc1c(Br)cnn1C(C)C(=O)N1CCN(c2ccc(F)cc2)CC1 (stereo unspecified) | 3.49
COc1cc(/C=C/C(=O)OCC(=O)Nc2ccc(Cl)cn2)ccc1O | 21.2
O=C(/C=C/c1cccc(Cl)c1)OCc1cn2cc(Cl)ccc2n1 | 11.7
COc1cc(/C=C/C(=O)OCC(=O)Nc2cc(C)c(C)cc2[N+](=O)[O-])ccc1O | 9.32
COc1cc(/C=C/C(=O)OCC(=O)Nc2ccccc2Sc2ccc(Cl)cc2)ccc1O | 16.7
O=C(COC(=O)/C=C/c1cccc(F)c1)Nc1ccccc1 | -19.5
COc1cc(NC(=O)COC(=O)/C=C/c2ccc(OC)c(OC)c2)cc(OC)c1 | -0.81
COc1cccc(/C=C/C(=O)NCc2cn3cc(Cl)ccc3n2)c1 | 2.4
COc1cc(/C=C/C(=O)OCC(=O)Nc2ccc([N+](=O)[O-])cc2)ccc1O | 4.8
